High-throughput results: PubChem, National Center for Advancing Translational Sciences (NCATS)
Only some compounds are listed: those with a hit (about 7% of all), similar ones and a draw of the others.
ATXN2 expr inh: Primary qHTS for Inhibitors of ATXN expression; HEK-293 ATXN2-luciferase reporter, luminescence, 24 h; Potency, µM (top dose mostly 57 µM), inactives show top-dose activity change, negative = inhibition, hits mostly inhibitors; hit rate 0.72% among 360,000; further: potency means the concentration at half of the fitted maximal effect; on the % scale 0 is the no-effect control and ±100 the full control effect; nearly all actives have a fitted effect of over 55% in size
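ATXN2-luciferase reporter cells (luciferase flanked by upstream and downstream ATXN2 gene portions) were treated 24 h at 37 °C with compounds at up to 57 uM. SteadyGlo luminescence gave expression; GF-AFC fluorescence gave viability.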
IL-1B inflam inh: qHTS for Inhibitors of Inflammasome Signaling: IL-1-beta AlphaLISA Primary Screen; THP-1 LPS/ATP IL-1B secretion, AlphaLISA, 16 h; stronger effect = lower value; activity change, % at 57.5 µM; hit rate 4.7% among 360,000; AID 743279, 2014; in the data active means activity change below about -50%; inconclusive means mostly about -30% to -49%; further: on the % scale 0 is the no-effect control and ±100 the full control effect
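Secreted IL-1B measured by AlphaLISA bead assay after 16 h compound exposure of THP-1 cells; compounds (final up to 57.5 uM) added 1 h before LPS (250 ng/mL) and ATP (1.25 mM) stimulation; lower signal means less secretion.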
DRD3 antagonist: qHTS of D3 Dopamine Receptor Antagonist: qHTS; D(3) dopamine receptor (Homo sapiens), P35462; D3R cells, DiscoveRx beta-arrestin luminescence, antagonist mode; stronger effect = lower value; hit rate 2.5% among 360,000; max response, negative = inhibition, %; AID 652054, 2013; in the data active means max response below about -50%; inconclusive means no clear call, values can overlap the other calls; further: on the % scale 0 is the no-effect control and ±100 the full control effect
Target sequence (P35462 whole entry, looked up): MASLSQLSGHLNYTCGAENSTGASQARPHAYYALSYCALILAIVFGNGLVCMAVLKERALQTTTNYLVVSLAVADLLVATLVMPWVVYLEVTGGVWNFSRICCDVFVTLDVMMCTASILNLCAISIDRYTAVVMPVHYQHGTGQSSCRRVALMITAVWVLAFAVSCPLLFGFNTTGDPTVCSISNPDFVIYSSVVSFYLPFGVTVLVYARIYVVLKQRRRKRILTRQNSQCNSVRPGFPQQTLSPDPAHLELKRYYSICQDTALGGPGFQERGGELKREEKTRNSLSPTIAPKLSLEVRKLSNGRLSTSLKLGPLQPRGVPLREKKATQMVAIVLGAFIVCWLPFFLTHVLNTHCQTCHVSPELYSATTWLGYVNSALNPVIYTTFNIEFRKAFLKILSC
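Cells expressing the human receptor were seeded at 1500 cells/well, incubated overnight at 37 degrees C in 5% CO2, then exposed to library compounds with dopamine controls for 90 minutes at 37 degrees C before luminescent detection.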
DRD3 agonist: qHTS of D3 Dopamine Receptor Agonist: qHTS; AID 652048, 2013; hit rate 0.58% among 410,000; D3R DiscoveRx beta-arrestin cells, luminescence, 90 min; D(3) dopamine receptor (Homo sapiens), P35462; max activation, %; in the data active means max activation above about 30%; further: 0% is about no effect
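Agonist mode: compounds and dopamine controls were applied to plated cells for 90 min at 37 degrees C after an overnight attachment at 1500 cells/well. Luminescent read-out followed 30 - 60 minutes at room temperature with DiscoveRx detection reagent.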
a7 integrin act: qHTS for Activators of Integrin-Mediated Alleviation for Muscular Dystrophy; alpha7betagal myoblasts, beta-gal FDG fluorescence, 48 h; hit rate 0.064% among 350,000; Potency, µM (titrated, usually from 38.3 µM), without a hit: top-dose activation, hits mostly activators;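 further: potency means the concentration at half of the fitted maximal effect; 100% = response of the positive control SU9516; nearly all actives have a fitted effect of over 60% in size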
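alpha7betagal+/- myoblasts (passage 13, 250/well) treated 48 h at 37C with compounds at 1:260 dilution of DMSO stock. Lysed, then beta-galactosidase activity read as FDG fluorescence (ex 480/em 540) after 30 min, with pre-read for autofluorescence.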
S2 tox: Viability Counterscreen for Primary qHTS for Inhibitors of ATXN expression | S2 cells (HEK-293 line with an ATXN2-luciferase reporter) viability, CellTiter-Fluor protease fluorescence, 24 h | Potency, µM (series often up to 56.7 µM), usual class: cytotoxic | hit rate 0.49% among 400,000; further: potency means the concentration at half of the fitted maximal effect; nearly all actives have a fitted effect of over 40% in size
Numbers without * were called inactive; i = inactive; ? = inconclusive; / = no result given; [ ] = remark or other dose. Unless noted, the call rests on the fitted dose curve; in most records, active means well fitted curve in the direction sought with a large enough effect; inconclusive means small, poorly fitted or top-dose-only effect, or another doubt; inactive means no such curve, though single readings can be large; an effect the other way counts as inactive or inconclusive.

SMILES	ATXN2 expr inh	IL-1B inflam inh	DRD3 antagonist	DRD3 agonist	a7 integrin act	S2 tox
NNC(=O)CN1C(c2ccc(Cl)cc2)=Nc2ccc(Br)cc2C1c1ccccc1 (stereo not given)	-9%	?	-59*	-9	23%	i
Fc1ccc(CNn2cnnc2SCc2ccc(F)cc2)cc1	8%	-4	-9	41*	10%	i
CC(C)NCCOc1cccc(Br)c1	-12%	-9	-75*	-2	1%	i
COC(=O)c1ccc(CN2CCCC(CNC(=O)Cc3ccc(OC)cc3)C2)cc1 (stereo not given)	4%	17	3	-20	19%	i
COc1cc(N(C)C)c(NC(C)=O)cc1C(=O)O	/	-12	15	2	19%	/
COc1ccccc1NS(=O)(=O)c1cccc(C(=O)NCC(C)(C)N2CCOCC2)c1	3%	0	5	0	-4%	i
CCC1(c2ccccc2)NC(=O)N(CC(=O)NCc2ccncc2)C1=O (stereo not given)	1%	27	16	6	5%	i
Cc1occc1C(=O)N/N=C/C(Br)=C/c1ccccc1	43%[11.3 µM]	-78*	-6	2	?	i
CCN(CC)CCCNC(=O)c1[nH]c2ccccc2c1Sc1ccc(Cl)cc1	-23%	-76*	0	-34	-29%	i
COc1ccc(C(C(=O)NC(C)(C)C)N(C[C@H]2CC[C@@H]([C@@H]3CC[C@H](CO)O3)O2)C(=O)c2ccccc2)cc1 (stereo not given in full)	5%	31	0	15	7%	i
COc1cc(NC(=O)CSc2nc3[nH]c(=O)cc(O)c3s2)cc(OC)c1OC	/	2	7	2	-2%	i
CCC(C)NCCCOc1c(C)cc(C)cc1Br (stereo not given)	-11%	-76*	-54*	-4	-54%	i
O=C(O)c1cccc(COc2ccccc2Cl)c1	0.71µM*	-6	11	-6	13%	i
O=C(Cn1cnc2cc(Cl)ccc2c1=O)Nc1ccc2c(c1)OCO2	-5%	8	-17	-11	-19%	i
O=C(NCc1ccc2c(c1)OCO2)c1ccc(CS(=O)Cc2ccc(Cl)cc2)o1 (stereo not given)	-10%	-69*	-10	-3	37%	i
CC(C)CNC(=S)NNC(=O)c1csc2c1CCC(C)C2 (stereo not given)	-11%	?	-55*	-34	-12%[7.66 µM]	i
CCOC(=O)C(=O)CC(=O)c1ccc2c(c1)OCCO2	/	-8	-10	1	-1%	i
CC(=O)c1cccc(OCC(O)CNCCc2ccc(Cl)cc2)c1 (stereo not given)	-11%	?	1	-6	-11%	i
O=C1CCN(Cc2ccccc2)CCN1[C@H](CO)c1ccccc1	-8%	12	-51*	-9	3%	i
COc1cc(C=NNC(=O)c2ccc(NS(=O)(=O)c3cccs3)cc2)cc(Br)c1O	-2%	16	15	1	6%	i
CCOc1ccccc1NC(=S)NCc1ccccc1	-10%	24	2	-8	-33%	i
CC(=O)c1ccc(OCC(O)CN2CCN(CC(O)COc3ccc(C(C)=O)cc3)CC2)cc1 (stereo not given)	6%	16	-5	-12	-5%	i
Cc1ccc(C)c(S(=O)(=O)Nc2cc(SCC(=O)O)c(O)c3ccccc23)c1	?	-98*	?	-8	-12%	28µM*
O=C(/C=C/c1ccoc1)c1ccccc1O	-2%	30	19	2	-9%	i
Cc1cc(NC(=O)c2cnn3c(C(F)(F)F)cc(-c4ccccc4)nc23)no1	-19%	-69*	47	22	39%	?
SMILES	ATXN2 expr inh	IL-1B inflam inh	DRD3 antagonist	DRD3 agonist	a7 integrin act	S2 tox
O=C(Nc1ccc2nc3n(c(=O)c2c1)CCCC3)c1cc([N+](=O)[O-])ccc1F	25µM*	-105*	-20	0	-54%	/
c1ccc(CN2CCN(CCOCCOc3ccc4c(c3)CCC4)CC2)cc1	-26%	-60*	?	-15	-57%	i
CCOc1ccccc1NC(=O)CSc1nncc2ccccc12	-4%	-84*	-6	-5	2%	i
CCOP(=O)(c1ccccc1)c1nc(-c2ccccc2Cl)oc1N1CCCCC1 (stereo not given)	-8%	-67*	-73*	0	13%	?
Cc1nn(-c2ccccc2)c(N2CCCC2)c1/C=N/n1cnc2scc(-c3ccccc3)c2c1=O	-11%	37	-61*	-14	26%	i
O=C(Nc1nc(-c2cccnc2)cs1)c1cccc([N+](=O)[O-])c1	-3%	-8	10	4	-10%	i
C=CCc1ccc(OCC(O)CN2CCc3ccccc3C2)c(OC)c1 (stereo not given)	-13%	-16	-100*	-18	25%	i
C=CCc1c(OC)ccc2ccc(=O)oc12	-6%	-5	-57*	-8	-17%	i
CC1=CN2C(=N)/C(=C/c3ccco3)C(=O)N=C2S1	72%	-4	-60*	-7	34%	i
CN1CCN(CCNC(=O)Nc2ccccc2C(F)(F)F)CC1	-6%	11	8	3	12%	i
Cc1cc(C(=O)N2CCC2(C)C(=O)NS(=O)(=O)c2ccc(F)cc2F)nn1C (stereo not given)	6%	16	-4	-3	/	i
CS(=O)(=O)Cc1ccc(C(=O)NC2CCN(Cc3ccccc3)C2)cc1 (stereo not given)	5%	20	0	-15	16%	i
